Measurements as given in PubChem BioAssay (NCATS).
Results filed as inconclusive are left out. Calls of active or inactive are those of the source. Unless noted, the call rests on the fitted dose curve; in most records, active means well fitted curve in the direction sought with a large enough effect; inconclusive means small, poorly fitted or top-dose-only effect, or another doubt; inactive means no such curve, though single readings can be large; an effect the other way counts as inactive or inconclusive.

Experiments:
[1] = S16 Schwann cell viability assay (CellTiter-Glo assay) (AID 624031); further: nearly all actives have a fitted effect of over 70% in size; further: potency means the concentration at half of the fitted maximal effect
In short: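 Cells were seeded at 500-750 per well in phenol red-free DMEM with 10% FBS and left overnight. Compounds or DMSO were pinned in, incubation ran 24 h at 37 °C/5% CO2, then CellTiter-Glo reagent was added and luminescence measured.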

[2] = S16 Schwann cell PMP22 intronic element beta-lactamase assay (AID 624044; calls by dose curve;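 further: 0% = DMSO and -100% = potassium clavulanate positive control; nearly all actives have a fitted effect of over 15% in size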); settings: S16 rat Schwann cells, PMP22 element beta-lactamase FRET, 24 h; ratio activity, negative = inhibition: at 38.3 µM (top of the series) unless noted
In short: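 Beta-lactamase reporter under a PMP22 intronic regulatory element in stable S16 rat Schwann cells; 24 h compound exposure. 460 nm blue signal normalized between DMSO (0%) and potassium clavulanate, with 535 nm FRET tracking viability; curves classed by r2 and response.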

7G8 = assay: qHTS profiling for inhibitors of Plasmodium falciparum proliferation (AID 504749); further: nearly all actives have a fitted effect of over 60% in size; further: potency means the concentration at half of the fitted maximal effect;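 on activity, negative = inhibition: 0% = DMSO vehicle and full inhibition = artemisinin control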; settings: P. falciparum in erythrocytes, SYBR Green DNA, 72 h; series mostly up to 12.8 µM
In short: (§1)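 In a 72 h erythrocytic culture (37 C, humidified, 5% CO2) at 2.5% hematocrit and 0.3% starting parasitemia, compounds were tested; SYBR Green I in detergent lysis buffer stained parasite DNA overnight.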

AA1029 = assay: as above; settings: P. falciparum in erythrocytes, SYBR Green DNA, 72 h; series mostly up to 28.7 µM
In short: as §1

CP211 = assay: as above; settings: P. falciparum in erythrocytes, SYBR Green DNA, 72 h; series mostly up to 28.7 µM
In short: as §1

CP252 = assay: as above; settings: P. falciparum in erythrocytes, SYBR Green DNA, 72 h; series mostly up to 12.8 µM
In short: as §1

CP291 = assay: as above; settings: P. falciparum in erythrocytes, SYBR Green DNA, 72 h; series mostly up to 28.7 µM
In short: as §1

CP297 = assay: as above; settings: P. falciparum in erythrocytes, SYBR Green DNA, 72 h; series mostly up to 28.7 µM
In short: as §1

CP315 = assay: as above; settings: P. falciparum in erythrocytes, SYBR Green DNA, 72 h; series mostly up to 28.7 µM
In short: as §1

CP335 = assay: as above; settings: P. falciparum in erythrocytes, SYBR Green DNA, 72 h; series mostly up to 12.8 µM
In short: as §1

ICS = assay: as above; settings: P. falciparum in erythrocytes, SYBR Green DNA, 72 h; series mostly up to 28.7 µM
In short: as §1

N140 = assay: as above; settings: P. falciparum in erythrocytes, SYBR Green DNA, 72 h; series mostly up to 28.7 µM
In short: as §1

[3] = qHTS Assay for Modulators of Human Peripheral Myelin Protein 22 (PMP22) Expression/Activity (AID 1967; active means well fitted curve in the direction sought with a large enough effect in the signal ratio; the % refers to the signal ratio;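 further: 0% = untreated cells and 100% end not stated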)
In short: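 MSC80 mouse Schwann cells stably carrying Pmp22 promoter–green click beetle luciferase plus EF-alpha–red luciferase control were dosed for 24h at 37 °C. Dual-colour luminescence was filter-overlap corrected; %Activity came from green/red ratio versus untreated cells.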

[4] = HepG2 viability counterscreen (readout 2: ATP content) against the NCATS DSHEA and TCM libraries (AID 1794840);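 further: HepG2 cells exposed to substances for about 24 h; 0% is about no effect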
In short: (§2)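 HepG2 cells (1,000 cells/well) attached ~4 h, then treated ~24 h at 37C with substances. Protease activity read by GF-AFC (25 uM final, 30 min, Ex/Em 380/510 nm); ATP content then by CellTiter-Glo luminescence.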

[5] = HepG2 viability counterscreen (readout 1: protease activity) against the NCATS DSHEA and TCM libraries (AID 1794841);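 further: cells exposed to compounds for about 24 h before the protease read; 0% is about no effect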
In short: as §2

[6] = KB-3-1 P-gp reporter qHTS against the NCATS DSHEA and TCM libraries (AID 1919975); further: 0% is about no effect
In short: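 Parental KB-3-1 human cervical adenocarcinoma cells (500 cells/well, DMEM + 10% FBS) were treated with substances for ~72 h at 37C; viability was read by CellTiter-Glo luminescence.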

[7] = qHTS Counterscreen for compound interference against the NCATS DSHEA and TCM libraries (AID 1919978); settings: firefly luciferase detection reagent interference, luminescence; further: % of control where 0% means no effect
In short: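 D-luciferin (1 uM final) or 100 mM potassium phosphate buffer alone was preincubated 15 min at RT with compounds (19.5 nM to 39.8 uM final). Luciferin detection reagent was then added and luminescence read after 30 min at RT.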

[8] = Dual reporter qHTS for agonist of Pregnane X Receptor (hPXR) against the NCATS DSHEA and TCM libraries: Fluorescence readout (AID 1920058); further: 0% is about no effect
In short: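 In this qHTS counter-read, reporter-bearing HepG2 cells in charcoal-stripped serum received substances for approximately 24 h before viability was assessed fluorometrically with CellTiter-Fluor.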

[9] = target: Nuclear receptor subfamily 1 group I member 2 (Homo sapiens) (UniProt O75469); assay: Dual reporter qHTS for agonist of Pregnane X Receptor (hPXR) against the NCATS DSHEA and TCM libraries: Luminescence readout (AID 1920059); further: 0% is about no effect
In short: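 Luminescent PXR reporter read (ONE-Glo) after a CellTiter-Fluor viability read, following 24 h, 37C treatment of HepG2 cells stably carrying hPXR-Luc.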

[10] = target: Nuclear receptor subfamily 1 group I member 2 (Homo sapiens) (UniProt O75469); assay: Dual reporter qHTS for antagonist of Pregnane X Receptor (hPXR) against the NCATS DSHEA and TCM libraries: Luminescence Readout (AID 1920060); further: 0% is about no effect
In short: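 Rifampicin-stimulated (2 uM final) hPXR-luciferase HepG2 cells were treated for 24 h with DSNP/TCM substances. Viability came from CellTiter-Fluor fluorescence, reporter activity from ONE-Glo luminescence.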

Chain of Nuclear receptor subfamily 1 group I member 2 (Homo sapiens) (O75469 whole entry, looked up): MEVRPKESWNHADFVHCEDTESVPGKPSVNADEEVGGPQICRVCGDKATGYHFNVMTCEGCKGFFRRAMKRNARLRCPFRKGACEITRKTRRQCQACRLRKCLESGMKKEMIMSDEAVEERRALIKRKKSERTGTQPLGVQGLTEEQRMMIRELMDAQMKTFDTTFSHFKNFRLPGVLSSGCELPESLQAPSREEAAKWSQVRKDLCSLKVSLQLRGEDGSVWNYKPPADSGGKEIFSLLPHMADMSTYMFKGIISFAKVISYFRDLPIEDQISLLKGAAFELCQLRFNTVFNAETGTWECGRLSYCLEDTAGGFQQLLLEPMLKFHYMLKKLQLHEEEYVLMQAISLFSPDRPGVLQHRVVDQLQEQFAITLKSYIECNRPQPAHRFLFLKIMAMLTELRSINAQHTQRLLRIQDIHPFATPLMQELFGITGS

C[C@]12CC[C@H](OS(=O)(=O)O)CC1=CCC1C2CC[C@]2(C)C(=O)CC[C@@H]12 (stereo not given in full)
inactive: Potency [1] | Potency [2] | Potency (7G8) | Potency (AA1029) | Potency (CP211) | Potency (CP252) | Potency (CP291) | Potency (CP297) | Potency (CP315) | Potency (CP335) | Potency (ICS) | Potency (N140)

COc1ccc2c3c1O[C@H]1C(=O)CC[C@@]4(O)C(C2)N(CC2CC2)CCC314 (stereo not given in full)
inactive: outcome [3]

C[C@H]1C2Cc3ccc(O)cc3[C@]1(C)CCN2CC1CC1
inactive: outcome [3]

CC(C)(O)C1C2OC(=O)C1[C@]1(O)C[C@H]3O[C@]34C(=O)O[C@H]2[C@]14C (stereo not given in full) (tested in a mixture with another compound)
inactive: Potency [2] | Potency (7G8) | Potency (AA1029) | Potency (CP211) | Potency (CP252) | Potency (CP291) | Potency (CP297) | Potency (CP315) | Potency (CP335) | Potency (ICS) | Potency (N140)

Oc1ccc2c3c1O[C@H]1[C@@H](O)CC[C@@]4(O)C(C2)N(CC2CCC2)CCC314 (stereo not given in full)
inactive: outcome [3] | Potency [1] | Potency [2] | Potency (AA1029) | Potency (CP211) | Potency (CP252) | Potency (CP291) | Potency (CP297) | Potency (CP315) | Potency (CP335) | Potency (ICS) | Potency (N140)

COC(=O)C(N)CCCN=C(N)N[N+](=O)[O-] (stereo not given)
inactive: outcome [3]

[Hg+][c]1ccccc1
active: Potency [1] 1140 nM | Potency (7G8) 1780 nM | Potency (CP335) 10700 nM

O=S(=O)(O)O
inactive: outcome [4] | outcome [5] | outcome [6] | max response [7] -1.96% | outcome [8] | Potency [9] | outcome [10]

COc1cc2c(cc1O)CC1NCCc3cc(OC)c(OC)c-2c31 (stereo not given)
inactive: outcome [4] | outcome [5] | outcome [6] | max response [7] -2.18% | outcome [8] | Potency [9] | outcome [10]

COC1=CC(=O)OC(CCc2ccccc2)C1 (stereo not given)
inactive: outcome [4] | outcome [5] | outcome [6] | max response [7] 2.83% | outcome [8] | Potency [9] | outcome [10]

COC1=CC(=O)O[C@@H](/C=C/c2ccc3c(c2)OCO3)C1
inactive: outcome [4] | outcome [5] | outcome [6] | max response [7] 0.0511% | outcome [8] | Potency [9] | outcome [10]

C[C@]12CC[C@H]3[C@@H](CCC4=CC(=O)CC[C@@]43C)[C@@H]1CC[C@@H]2O
inactive: Potency [1] | Potency [2] | Potency (7G8) | Potency (AA1029) | Potency (CP211) | Potency (CP252) | Potency (CP291) | Potency (CP297) | Potency (CP315) | Potency (ICS) | Potency (N140)
